Compound activity from PubChem BioAssay.
The sample as a whole holds a higher share of hits than the screen did.
VHR inh color: VHR1 phosphatase inhibitors, primary screen, biochemical, colorimetric, HTS; actives 0.7% (n = 50,000); inhibition, % at 20 µM; recombinant VHR phosphatase, colorimetric substrate read-out; Dual specificity protein phosphatase 3 (Homo sapiens), P51452; in the data active = inhibition above about 60%
Target sequence (P51452 whole entry, looked up): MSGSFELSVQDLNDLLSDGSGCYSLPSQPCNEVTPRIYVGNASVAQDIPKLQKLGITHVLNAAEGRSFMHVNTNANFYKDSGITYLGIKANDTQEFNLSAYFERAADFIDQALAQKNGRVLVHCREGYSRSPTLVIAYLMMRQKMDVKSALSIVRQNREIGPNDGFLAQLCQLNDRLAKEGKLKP
Numbers without * were called inactive.

SMILES | VHR inh color
Brc1ccc(OCCOc2ccc(/C=N/n3cnnc3)cc2)cc1 | 114*
O=C1/C(=C/C=C/c2ccccc2)SC(=S)N1CCS(=O)(=O)O | 85*
COc1ccccc1/C=C1\SC(=S)N(NC(=O)c2ccccc2Cl)C1=O | -17
O=[N+]([O-])c1ccc(N2CCOCC2)cc1NCCOc1ccc(F)cc1 | 8
COc1ccc(/C(C)=N/OCC(=O)N2CCN(C(c3ccccc3)c3ccccc3)CC2)cc1OC | -1
CCOC(=O)c1ccc(N2NC(=O)/C(=C/c3ccc4c(c3)OCO4)C2=O)cc1 | -23
O=C1NN(c2ccccc2)C(=O)/C1=C/c1ccc(-c2ccc(F)cc2)o1 | -15
CC(C)c1ccc(N2C(=O)NC(=O)/C(=C/c3cccc([N+](=O)[O-])c3)C2=O)cc1 | 6
Cn1c(=O)c2c(nc(Sc3nc4ccccc4n3Cc3ccccc3)n2C)n(C)c1=O | -13
CCOc1ccc(-n2nc3ccc(NC(=O)c4ccc(Cl)cc4)cc3n2)cc1 | -15
CC(=O)NS(=O)(=O)c1ccc(NC(=O)c2ccccc2OC(C)=O)cc1 | 1
CCOc1ccc(C(=O)Nc2cc(C(=O)OC)cc(C(=O)OC)c2)cc1[N+](=O)[O-] | -11
Cc1c(OCC(=O)O)ccc2c3c(c(=O)oc12)CCCC3 | -4
COc1ccc(C(=O)N=Nc2c(O)[nH]c3c(C)cc(Br)cc23)cc1 | -1
CCC1=NN2C(=N)/C(=C/c3ccc(-c4ccc(F)c(Cl)c4)o3)C(=O)N=C2S1 | -34
CCOC(=O)C1=C(C)NC(SC)=NC1c1ccc(OC)cc1 (configuration not stated) | 1
Cc1ccc(-c2csc(Nc3ccc(O)cc3)n2)c(C)c1 | 56
CCCOC(=O)c1ccc(NC(=O)/C=C\C(=O)O)cc1 | 6
CCOc1ccccc1N1CCN(C(=O)COc2ccc(Cl)cc2C)CC1 | 19
CCc1ccc(-n2c(C)cc(/C=N/NC(=O)c3ccncc3)c2C)cc1 | 87*
Nc1nonc1-n1nnc(C(=O)N/N=C/c2ccc(O)cc2)c1-c1ccccc1 | 66
O=C(c1ccc([N+](=O)[O-])cc1)N1CCN(Cc2ccccc2Br)CC1 | -2
O=C(c1ccc(F)cc1)N1CCN(Cc2ccc3c(c2)OCO3)CC1 | 0
CCOc1ccc(-c2c(C)sc(N)c2C(=O)OC(C)C)cc1 | 14
COc1ccccc1C1Nc2ccc(C(=O)c3ccccc3)cc2NC2=C1C(=O)CCC2 (configuration not stated) | -6
SMILES | VHR inh color
Cc1cc(OCC(=O)Nc2ccc(C(C)C)cc2)ccc1Cl | -6
COc1ccc(CNC(=O)c2cnn3c(C(F)(F)F)cc(-c4ccc(OC)cc4)nc23)cc1 | -8
O=C1C(=O)N(Cc2ccccc2)C(c2ccc(Cl)cc2)/C1=C(/O)c1ccccc1 (configuration not stated) | -39
O=C1NC(=S)S/C1=C\c1ccc(N2CCCCC2)c([N+](=O)[O-])c1 | -37
C=CCN1C(=O)/C(=C/c2ccc(C)cc2)SC1=S | -13
COc1ccc(-c2ccc(/C=C3\C(=O)NC(=O)N(c4ccc(Cl)cc4)C3=O)o2)c([N+](=O)[O-])c1 | 2
COc1ccc(C2CC(=O)C3=C(C2)Nc2ccccc2NC3c2ccc(C)o2)cc1 (configuration not stated) | 94*
COc1ccc(S(=O)(=O)Nc2cc(C)ccc2C)cc1OC | -15
O=C1NC(=S)N(c2ccc(Br)cc2)C(=O)/C1=C/c1ccc(-c2ccc(C(=O)O)cc2)o1 | 78*
CCC1=NN2C(=N)/C(=C/c3ccc(-c4ccccc4[N+](=O)[O-])o3)C(=O)N=C2S1 | -3
O=[N+]([O-])c1ccccc1OCC(O)Cn1cnc2ccccc21 (configuration not stated) | -21
COC(=O)C1C2C(=O)N(c3ccccc3)C(=O)C12c1ccc(Cl)cc1 (configuration not stated) | -2
O=C(CSc1nc2ccccc2s1)OCc1ccc([N+](=O)[O-])cc1 | -19
Cc1c(NC(=O)c2ccc3c(c2)C(=O)N(N2C(=O)c4ccccc4C2=O)C3=O)cccc1C(=O)O | -54
CCN(CC)C(=O)c1sc(NC(=O)c2cc(OC)cc(OC)c2)c(C(=O)OC)c1C | 95*
O=C(Nc1ccc(F)cc1)C(=O)NC1CC1 | -8
CCN1C(=O)/C(=C\c2cc(Cl)c(OCc3ccccc3)c(OC)c2)SC1=S | 3
CCc1cccc(CC)c1NC(=O)c1cccnc1 | 4
COc1ccc(NC(=O)c2cccc([N+](=O)[O-])c2C)cc1OC | -2
O=C1NN(c2ccc(Cl)c(Cl)c2)C(=O)/C1=C/c1ccc(Cl)c([N+](=O)[O-])c1 | 83*
CCC(C)C(NC(=S)Nc1ccccc1)C(=O)O (configuration not stated) | 98*
NC(=O)c1c(N)sc2c1CCCCCCCCCC2 | 100*
CC(=O)N(C)C1=C(Cl)C(=O)c2ccccc2C1=O | 10
O=C(COc1ccc(Cl)cc1Cl)NCc1ccncc1 | 0
C=CCOc1ccc(-c2nc3sc4c(c3c(=O)[nH]2)CCCC4)cc1OC | 16
SMILES | VHR inh color
CCOC(=O)c1c(NC(=O)c2cccc(C)c2)sc(C(=O)Nc2ccccc2F)c1C | -8
C=C(CC(Cc1ccccc1)C(=O)O)c1ccccc1 (configuration not stated) | 97*
O=C(CSC1CC(=O)N(c2ccc(F)cc2)C1=O)Nc1ccc2ccccc2c1 (configuration not stated) | -6
CC(=O)N(C)c1ccc(NC(=O)c2cccs2)cc1 | -27
Cc1ccc(OCC(=O)Nc2nc(-c3ccccc3)cs2)cc1C | 93*
O=C(Nc1ccc(F)cc1)Nc1cccc2cccnc12 | -12
O=C(c1ccc([N+](=O)[O-])cc1)c1ccc2c(c1)OCCCO2 | -4
